High-throughput results from PubChem BioAssay.
KCNK9 inh – inhibitors of human KCNK9 two-pore domain potassium channel | Q9NPC2 | HEK293 KCNK9, FluxOR thallium flux fluorescence; stronger effect = lower value | B-score at 10 µM | 310,000 tested, 1.2% active | AID 488922;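 active = ratio B-score over 3 SD below the library mean, with starting fluorescence within 5 SD of its mean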;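 note: negative B-score means less thallium flux so channel inhibition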
KCNK3 block – human KCNK3 channel inhibition, primary screen | O14649 | CHO-KCNK3 thallium flux, FluxOR fluorescence; stronger effect = lower value | B-score at 10 µM | 340,000 tested, 0.84% active;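 active = B-score under library mean minus 4 SD, starting fluorescence ratio at most library mean plus 5 SD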;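 note: more negative B-score means stronger inhibition of thallium flux through KCNK3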
Kir21 inh – inhibitors of mouse Kir2.1 inward-rectifier potassium channel; HEK293-Kir2.1, FluxOR thallium flux fluorescence; stronger effect = lower value; B-score at 10 µM; 310,000 tested, 0.85% active; AID 1672;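 active = fluorescence ratio B-score at or below minus 3 SD of library scores, with starting-brightness B-score within 2 SD, cut at about -4.2 in these data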;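 note: channel flux triggered by added potassium and thallium sulfate stimulus; B-score of peak minus minimum fluorescence over baseline after thallium stimulus; more negative B-score means stronger Kir2.1 block with less thallium influx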
ANO1 activ – mouse TMEM16A channel activation, primary screen | 340,000 tested, 0.3% active | HEK293 TMEM16A/YFP-H148Q/I152L, iodide quench fluorescence; stronger effect = lower value | B-score at 10 µM | Q8BHY3;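 active = fluorescence-ratio B-score plate-corrected deviation score at least 3 library SD below zero, with starting fluorescence score within 5 deviations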;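 note: channel opened by trigger with iodide after compound preincubation; score built on the fluorescence ratio of max minus min over baseline; more negative score means more quench and so TMEM16A activation or potentiation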
ANO1 block – blocks the mouse calcium-activated chloride channel TMEM16A; 310,000 tested, 1.2% active; HEK293 TMEM16A/YFP iodide influx fluorescence, ionomycin; AID 588511; Q8BHY3; normalized B-score (activity score, 25-100; higher = stronger inhibition) at 10 µM;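 active = ratio plate-corrected score three or more library SD toward inhibition, starting fluorescence score within five deviations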;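 note: score derived from kinetic fluorescence span divided by baseline fluorescence per well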
A number is an active result. Shown are actives, neighbours in structure and some others; about 3.5% of the full set was active somewhere.

Screening CC(C)=CCC[C@](C)(O[C@@H]1O[C@H](CO[C@@H]2O[C@H](CO)[C@@H](O)[C@H](O)[C@H]2O)[C@@H](O)[C@H](O)[C@H]1O)C1CC[C@]2(C)C1C(=O)CC1[C@@]3(C)CC[C@H](O[C@H]4O[C@@H](CO)[C@H](O)[C@@H](O)[C@@H]4O)C(C)(C)C3CC[C@]12C (some centres not stated) returned KCNK3 block inactive and ANO1 activ inactive.
Screening Cc1ccc(C(=O)N/N=C\c2ccc(-c3ccc([N+](=O)[O-])cc3)o2)cn1 returned KCNK9 inh inactive, KCNK3 block inactive, Kir21 inh inactive, ANO1 activ inactive and ANO1 block inactive.
`FC(F)Sc1ccc(NC(=S)NCC2CCCCC2)cc1` gave KCNK9 inh -7.33, KCNK3 block inactive, Kir21 inh inactive, ANO1 activ inactive and ANO1 block 100.
For Cc1cc(Cl)ccc1OC(C)C(=O)Nc1ccc(C(=O)Nc2ccccc2C(=O)O)cc1 (configuration not stated) the results were KCNK9 inh inactive, KCNK3 block inactive, Kir21 inh inactive, ANO1 activ inactive and ANO1 block 100.
C[C@H]1C=C(C(=O)O)O[C@@H](OCc2ccc(CO)cc2)C1 was read as KCNK9 inh inactive, KCNK3 block inactive, Kir21 inh inactive, ANO1 activ inactive and ANO1 block inactive.
`COc1ccc(CNC(=O)COC(=O)c2ccc(S(=O)(=O)NCc3ccco3)cc2)cc1` gave KCNK3 block inactive and ANO1 activ inactive.
`O=C(Nc1ccc(S(=O)(=O)N2CCCCC2)cc1)c1ccc(CN2CCOCC2)cc1` gave KCNK9 inh inactive, KCNK3 block inactive, Kir21 inh inactive, ANO1 activ inactive and ANO1 block 100.
Screening Cc1ccc(CN2C(=O)NC(Cc3c[nH]c4ccccc34)C2=O)cc1 (configuration not stated) returned KCNK9 inh inactive, KCNK3 block inactive, Kir21 inh -4.3, ANO1 activ inactive and ANO1 block inactive.
`Cc1ccc(S(=O)(=O)N(C)CC(=O)O/N=C(\N)c2cccc(Br)c2)cc1` gave KCNK9 inh inactive, KCNK3 block inactive, Kir21 inh inactive, ANO1 activ -14 and ANO1 block inactive.
Screening O=C(N/N=C\c1ccc(F)cc1)c1csnn1 returned KCNK9 inh inactive, KCNK3 block inactive, Kir21 inh inactive, ANO1 activ inactive and ANO1 block inactive.
O=C(Nc1ccc2c(c1)CCC2)c1cc2ccccc2o1 was read as KCNK9 inh inactive, KCNK3 block inactive, Kir21 inh inactive, ANO1 activ -5.7 and ANO1 block inactive.
`O=C(N/N=C\c1cc(Br)cs1)C1COc2ccccc2O1` (configuration not stated) gave KCNK9 inh inactive, KCNK3 block inactive, Kir21 inh inactive, ANO1 activ inactive and ANO1 block inactive.
For CC(=O)Nc1c2c(nn1-c1ccccc1)CSC2 the results were KCNK9 inh inactive, KCNK3 block inactive, Kir21 inh inactive, ANO1 activ inactive and ANO1 block inactive.
For CC1CC(C)(C)N(C(=O)CN2CCN(C)CC2)c2ccccc21 (configuration not stated) the results were KCNK9 inh inactive, KCNK3 block inactive, Kir21 inh inactive, ANO1 activ inactive and ANO1 block inactive.
For Cc1cccc(Cn2cc(/C=C/[N+](=O)[O-])c3ccccc32)c1 the results were KCNK9 inh inactive, KCNK3 block inactive, Kir21 inh inactive, ANO1 activ inactive and ANO1 block inactive.
For Cc1ccc(NC(=O)CSc2nnc(-c3ccncc3)o2)cc1C the results were KCNK9 inh inactive, KCNK3 block inactive, Kir21 inh inactive, ANO1 activ inactive and ANO1 block inactive.
`CCOC(=O)c1sc(N(Cc2ccccc2)C(=O)COC(=O)c2ccccc2O)nc1C` gave KCNK9 inh -6.74, KCNK3 block inactive, Kir21 inh inactive, ANO1 activ inactive and ANO1 block inactive.
For CC(C)n1c2ccccc2c2cc([N+](=O)[O-])ccc21 the results were KCNK9 inh inactive, KCNK3 block inactive, Kir21 inh inactive, ANO1 activ inactive and ANO1 block inactive.
For Cc1sc2ncnc(N3CCN(CCOc4ccc(Cl)cc4)CC3)c2c1C the results were KCNK9 inh inactive, KCNK3 block -11, Kir21 inh inactive, ANO1 activ inactive and ANO1 block 100.
For CC(C)C(C(=O)NC1CCCC1)N(CC1CCCO1)C(=O)CNS(=O)(=O)c1ccccc1 (configuration not stated) the results were KCNK9 inh inactive, KCNK3 block inactive, Kir21 inh inactive, ANO1 activ inactive and ANO1 block inactive.
For CCN=c1scc(-c2ccc3c(c2)NC(=O)CO3)n1N=C1CCCC1 the results were KCNK9 inh inactive, KCNK3 block inactive, Kir21 inh inactive, ANO1 activ inactive and ANO1 block 100.
